An excerpt weighted towards active compounds, which were near 5% of everything screened.
EBI2 block – antagonists of human EBI2 receptor | P32249 | 360,000 tested, 0.81% active | AID 651636 | inhibition, % at 5 µM | EBI2 beta-arrestin recruitment, luminescence, 7a,25-OHC stimulated; in the data active = inhibition above about 38%;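 note: enzyme fragment complementation signal reports receptor beta-arrestin coupling in cells; 0% = agonist plus DMSO wells and 100% = wells without agonist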
SENP8 block-1 – SENP8 protease inhibition; 330,000 tested, 1.2% active; AID 2540; Q96LD8; inhibition, % at 10 µM; purified SENP8, Z-RLRGG-aminoluciferin cleavage, luminescence; in the data active = inhibition above about 50%
SENP8 block-2 – inhibitors of human SENP8 protease. Q96LD8. recombinant SENP8, Nedd8 substrate fluorescence. inhibition, % at 20 µM. 360,000 tested, 0.64% active; in the data active = inhibition mostly above about 40%, no sharp cut-off; inactive = mostly below about 27%
SENP7 block – blocks the human protease SENP7; recombinant SENP7, Z-RLRGG-aminoluciferin luminescence, 40 min; AID 434973; inhibition, % at 5 µM; Q9BQF6; 330,000 tested, 1.5% active;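 active = inhibition above about 50% at the single test dose, limit read from the data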;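 note: plate controls were DMSO with enzyme for no effect and no enzyme buffer wells for full effect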
AHR activator – human AHR activation | P35869 | 320,000 tested, 2.5% active | AID 2796 | activation, % at 5 µM | AHR-responsive luciferase reporter cells, luminescence; in the data active = activation above about 47%;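 note: 0% = vehicle wells and 100% = reference agonist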
SENP6 block – SENP6 protease inhibition; Q9GZR1; Recombinant SENP6 catalytic domain, aminoluciferin luminescence; inhibition, % at 10 µM; 330,000 tested, 1.8% active;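 active = inhibition above about 50% at the single tested dose, limit read from the data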;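 note: plate controls were DMSO wells with enzyme for no effect and DMSO wells lacking enzyme for full effect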
Active calls of the source: *; . = not tested or not shown.

SMILES	EBI2 block	SENP8 block-1	SENP8 block-2	SENP7 block	AHR activator	SENP6 block
CCOC(=O)[C@]12CCCC=C1N(Cc1ccc3c(c1)OCO3)C(=O)[C@H](CC(=O)NCc1ccc(C)o1)C2	-2.2	.	11.4	.	.	.
COc1ccc(Cc2c(O)nc(SCC(=O)c3ccc(OC)cc3)[nH]c2=O)cc1	-2.8	-4.3	3.8	1.4	-0.5	5.8
COc1ccc(/C=C(/C#N)c2cccnc2)cc1OC	6.5	5.1	-17.7	10.0	64.3*	-0.7
CC(=O)c1ccc(NC(=O)c2cc(C)nc3ccccc23)cc1	-9.4	-1.1	7.4	1.3	3.5	3.3
CN(C)c1ccc(C(CNS(=O)(=O)c2ccc(F)c(F)c2)c2c[nH]c3ccccc23)cc1 (stereo unspecified)	20.0	0.6	24.8	2.7	67.7*	-2.1
Cc1ccc(NC(=O)c2ccc(OCC3CCCO3)cc2)c(C)c1 (stereo unspecified)	-5.4	-3.6	11.3	6.0	3.1	-14.0
CC1CN(C(C)C)C(C)CC1OC(=O)c1ccccc1 (stereo unspecified)	-7.4	-0.5	7.0	-1.6	.	-6.5
O=C(Nc1ccccc1-c1nc2ccccc2s1)C1=COCCO1	-2.7	-6.4	-41.2	-1.8	93.1*	-27.9
Oc1c(Br)cc(Br)cc1CNn1cnnc1	5.1	-1.4	6.9	-12.7	17.5	-8.0
Cc1ccc2cccc(NC(=S)NC(=O)c3ccnn3C)c2n1	6.8	8.1	4.0	6.4	54.7*	14.4
Cn1ccnc1Sc1cc(Cl)ccc1[N+](=O)[O-]	-9.1	-3.2	15.3	-9.9	-1.3	-19.5
CNC(=O)c1csc(-c2ccc(Cl)cc2)n1	7.0	5.3	4.0	-2.5	-4.4	-0.9
Cn1nc2sc3ccccc3n2c(=O)c1=O	0.0	-0.2	-24.3	3.1	3.7	6.3
O=C(CCCSc1nc2ccccc2s1)NCc1ccc2c(c1)OCO2	2.6	-12.4	12.1	-3.6	49.9*	-0.5
COC1=CC(=O)OC(c2ccco2)C1 (stereo unspecified)	-7.6	.	11.3	.	.	.
c1ccc2c(Nc3nc(-c4ccncc4)nc4ccccc34)cccc2c1	11.2	13.8	-40.9	10.3	51.4*	-9.7
CCOC(=O)NC(=O)CSc1nc(C)cc(C)c1C#N	-0.7	0.5	-112.9	2.1	3.1	-10.1
COc1ccc(OC)c(-c2cc(C(=O)Nc3cccc(Cl)c3)no2)c1	22.2	0.6	-285.6	-11.0	54.8*	3.8
OC[C@@H]1CN(Cc2ccccc2)C[C@H](n2cnc3c(Nc4ccccc4)ncnc32)O1	6.7	.	-144.1	.	.	.
Cc1cc(-c2n[nH]c(=S)n2/N=C/c2ccccc2[N+](=O)[O-])n[nH]1	-21.8	1.4	20.0	6.3	47.6*	-0.5
O=C(Nc1ccc2cn[nH]c2c1)c1ccccc1F	-22.4	-3.6	8.5	16.2	105.5*	22.4
COc1ccc(NC(=O)Nc2ccon2)c(OC)c1	-10.3	-0.2	5.5	-2.3	56.4*	-18.1
O=C(NCc1cccc(C(F)(F)F)c1)C1CCCN(c2cnccn2)C1 (stereo unspecified)	0.1	0.3	-326.7	-1.2	52.0*	10.5
CN1C(=O)/C(=C/c2cccc([N+](=O)[O-])c2)C(=O)N1c1ccccc1	5.4	-0.6	44.8*	7.0	1.2	-6.5
O=C1N/C(=N/S(=O)(=O)c2ccccc2)S/C1=C/c1cccnc1	-5.7	9.4	-1.9	-1.1	3.8	2.6
SMILES	EBI2 block	SENP8 block-1	SENP8 block-2	SENP7 block	AHR activator	SENP6 block
Cc1cc(C)c(C#N)c(SCc2nc3ccccc3[nH]2)n1	10.4	-2.0	-460.6	4.4	67.7*	-7.9
CCN(CC)S(=O)(=O)c1ccc2oc(C(=O)N3CCc4ccccc4C3)c(C)c2c1	3.8	-8.2	13.1	0.2	3.9	-15.2
Cc1ccc2cccc(NC3OC(=O)c4ccccc43)c2n1 (stereo unspecified)	-4.5	21.5	9.7	36.1	20.7	51.0*
O=C(NCc1cccs1)c1ccc(Cl)c(S(=O)(=O)N2CCOCC2)c1	-1.9	.	21.6	.	.	.
COc1cc(NC(=O)Nc2ccc3c(c2)OCO3)cc(OC)c1OC	-8.7	-0.8	8.6	5.1	75.6*	-0.1
CSCCC(NC(=O)c1ccccc1Cl)C(=O)NNC(=O)c1ccccc1O (stereo unspecified)	10.9	-7.8	-225.9	11.9	57.6*	-9.6
O=C1C(NS(=O)(=O)c2cccs2)=C(N2CCOCC2)C(=O)c2ccccc21	-4.1	0.7	41.5*	6.4	0.8	-12.8
CC1(C)CC(=O)c2sc(NC(=O)C(C)(C)C)nc2C1	-13.9	6.7	-6.5	-3.3	12.1	-4.9
COC(=O)CSc1nc(N)c2c3c(sc2n1)C(c1ccccc1)SC(c1ccccc1)C3 (stereo unspecified)	55.4*	1.7	-39.3	-5.5	24.4	1.0

Assay outcomes deposited in PubChem by several laboratories.
